Growth data for 14 compounds are collected here from PubChem BioAssay (NCI).

What all share (experiment): NCI-60 one-dose screen, 48 h (100 = growth as untreated, 0 = no growth, -100 = all killed)
Common to all, as to details: 10 µM unless noted

Test [1] relates to T-47D breast.
Test [2] concerns BT-549 breast.
In test [3] the test system is MDA-MB-435 melanoma.
Test [4] deals with SW-620 colon.
The test system of test [5] is MCF7 breast.
Test [6] relates to HCT-116 colon.
Test [7] concerns HCC-2998 colon.
Test [8] deals with KM12 colon.

The panel holds about 83,000 compounds, 20% with a hit somewhere; the sample as a whole holds those more often.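 96-well plates, one dose, 48 hours. Percent growth reported; active if below 10.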 Unmarked numbers belong to inactive results. Active and inactive are the calls of the source.

Consider `COc1ccn2c(C(C)=O)cc(C(=O)c3ccc4c(c3)Sc3ccccc3N4)c2c1`, for which the growth in test [1] is 57.4%; in test [2], 55.6%; in test [3], -32.9% (active); in test [4] it was 23.4%; in test [5], 20.9%; in test [6] it was 1.38% (active). Further, the growth is 21.2% in test [7] and 7.27% (active) in test [8].
Take `CC(=O)Oc1ccccc1C(=O)N=C1[Se]CCCN1C(=O)c1ccccc1OC(C)=O`: the growth in test [1] is 85.2%; in test [2], -97.2% (active); in test [3] it was -18.9% (active); in test [4], 88.4%; in test [5], 15.7%; in test [6], -8.29% (active). Further, the growth in test [7] is 104%; in test [8], 30.5%.
`NS(=O)(=O)c1ccc(N=Nc2ccc(-c3nn4cc(-c5ccccc5)nc4s3)cc2)cc1`: the growth in test [1] was 87.6%; in test [2] it was 84.8%; in test [3] it was 101%; in test [4], 96.2%; in test [5] it was 94%; in test [6] it was 88.8%. Moreover, the growth in test [7] was 104%; in test [8] it was 95.7%.
For the compound `C(=N/Nc1ncnc2nc[nH]c12)/c1ccccn1`, the growth was 30.2% in test [1]; 54.7% in test [2]; 39.5% in test [3]; 36.8% in test [4]; 22.9% in test [5]; 28.1% in test [6]. For the same compound, the growth is 28.2% in test [7] and 36.3% in test [8].
Consider `Cn1cc(-c2cc3ncnc(Nc4ccc(CC(=O)Nc5cc(C(C)(C)C)nn5C)cc4)c3s2)cn1`, for which the growth is 12.1% in test [1]; 45.7% in test [2]; 58.4% in test [3]; 63% in test [4]; 54.8% in test [5]; 39.2% in test [6]. Also, the growth is 80.8% in test [7] and 16.7% in test [8].
For the compound `Cc1nc2ccccc2n1-c1ncnc2c1CC(C)c1ccccc1N2C` (configuration not stated), the growth in test [1] is 72.1%; in test [2], 92.3%; in test [3] it was 8.87% (active); in test [4], 68%; in test [5] it was 61.8%; in test [6], 96.2%. Also, the growth is 90% in test [7] and 73.6% in test [8].
Regarding `O=c1c2cccc(Cl)c2sc2c(NCCCNCCO)nc3ccccc3c12`, the growth is 42.7% in test [1]; 80.1% in test [2]; -87.1% (active) in test [3]; -97.6% (active) in test [4]; 15.3% in test [5]; -58.9% (active) in test [6]. Also, the growth is -88% (active) in test [7] and -62.1% (active) in test [8].
As for `CCCCCCNC(=O)Oc1ccc(/C(=C(\C)c2ccc(OC)cc2)c2ccc(OCCN3CCCCC3)cc2)cc1`, the growth in test [1] was 48%; in test [2] it was 70.4%; in test [3], 66.7%; in test [4], 55.3%; in test [5] it was 22.7%; in test [6] it was 34.5%. The figures for the growth in test [7] and in test [8] were 80.6% and 43.5%, respectively.
Turning to `O=S(=O)(NCCCNc1cc(-c2c(-c3cccc(O)c3)nc3sccn23)ccn1)c1cccc2ccccc12`, the growth is 8.57% (active) in test [1]; 25.5% in test [2]; 35.6% in test [3]; 47.1% in test [4]; 35.4% in test [5]; 33.1% in test [6]. The growth was 59.2% in test [7] and 34.8% in test [8].
As to `O=C1/C(=C/c2ccc(F)cc2)Sc2c(Br)cccc21`, the growth in test [1] was 43.4%; in test [2], 87%; in test [3], 102%; in test [4], 89.4%; in test [5], 20.1%; in test [6], 85.8%. Also, the growth in test [7] is 99.3%; in test [8], 86%.
On to `CC([C@H]1CCC2C3CCC4C[C@@H](NC=O)CC[C@]4(C)C3CC[C@@]21C)N(C)C` (some centres not stated), for which the growth in test [1] was -40.6% (active); in test [2] it was 30.7%; in test [3], -46.1% (active); in test [4] it was -71.5% (active); in test [5], -23.1% (active); in test [6], -66.2% (active). In addition, the growth in test [7] was -67.2% (active); in test [8], -21.1% (active).
For `COc1cc(/C=N/NC(=O)c2ccc(C)nc2)cc(OC)c1OC`, the growth is 104% in test [1]; 105% in test [2]; 109% in test [3]; 95.6% in test [4]; 103% in test [5]; 110% in test [6]. The growth was 106% in test [7] and 97.8% in test [8].
As to `COc1ccc2[nH]c(-c3ccccc3)c(/C=C(\C#N)S(=O)(=O)c3ccccc3)c2c1`, the growth in test [1] is 38.1%; in test [2] it was 64.5%; in test [3], 2.24% (active); in test [4] it was 35.6%; in test [5], 26.2%; in test [6], 31.4%. The values for the growth in test [7] and in test [8] were 68.4% and 33.4%, respectively.
On to `CCC(C)(c1cc(C(C)(C)C)c(O)c(C(C)(C)C)c1)c1cc(C(C)(C)C)c(O)c(C(C)(C)C)c1`, for which the growth in test [1] is 84.2%; in test [2], 104%; in test [3] it was 105%; in test [4], 102%; in test [5] it was 92.5%; in test [6] it was 99.2%. Moreover, the growth in test [7] was 110%; in test [8], 100%.
